Results on 41 molecules are retold here after PubChem BioAssay AID434970 (Sanford-Burnham Center for Chemical Genomics, 2010).

Each structure is given as a SMILES string. Among all 11,000 compounds or so, about 310 (2.8%) were called active. The sample holds actives, similar compounds and a random draw of the others, so the mix is not that of the screen. Cut-off read from the data, not from the text of the source: active = activity change below about -85%; inactive = the rest.

The experiment deals with intestinal alkaline phosphatase [Mus musculus]. In words: mouse intestinal phosphatase enzyme activation – biochemical, luminescence, single concentration, confirmation (AID 434970). The settings on record: purified mouse IAP, CDP-Star luminescence, 30 min, at 10 µM; activation factor: measured here: IAP activation factor, stronger effect = higher value; activity change, negative = activation: stronger effect = lower value.
For the molecule `COc1cccc(NC(=O)CCN2CCN(c3ccccc3F)CC2)c1`, the activation factor stood at 1.09 and the activity change, negative = activation is -8.65% (inactive).

Consider `Cc1[nH]ccc(=O)c1OCc1c(Cl)cccc1Cl`, for which the activation factor was 0.957 and the activity change, negative = activation is 4.3% (inactive).

Regarding `O=C(NCc1ccccc1)c1cc2nc(C3CC3)cc(C(F)(F)F)n2n1`, the activation factor was 0.96 and the activity change, negative = activation was 4% (inactive).

For `S=C(NCCCc1ccccc1)Nc1ccc(Br)cc1`, the activation factor was determined as 1.72 and the activity change, negative = activation was -71.9% (inactive).

Regarding `O=C1/C(=C/c2ccco2)CCc2ccccc21`, the activation factor was 1.04 and the activity change, negative = activation is -4% (inactive).

On to `COc1cccc(NC(=S)NCCC(c2ccccc2)c2ccccc2)c1`, for which the activation factor was determined as 3.53 and the activity change, negative = activation is -253% (active).

For the molecule `CCOC(=O)c1cccc(NC(=O)Nc2ccc(OCC)cc2)c1`, the activation factor came to 1.88 and the activity change, negative = activation is -87.6% (inactive).

Consider `C=CCN1C2CCCC1CC(NC(=O)Nc1cccc(C(C)=O)c1)C2` (configuration not stated), for which the activation factor turned out to be 0.972 and the activity change, negative = activation was 2.8% (inactive).

`CCOc1ccc2nc(SCC(=O)N(C)C3CCS(=O)(=O)C3)[nH]c2c1` (configuration not stated): the activation factor was found to be 0.928 and the activity change, negative = activation was 7.2% (inactive).

For `CCS(=O)(=O)Nc1ccc(C(=O)OC)cc1`, the activation factor amounted to 0.912 and the activity change, negative = activation is 8.8% (inactive).

For the molecule `Cc1cc(C)c2nc(C(F)(F)F)nc(NCCCN3CCCC3=O)c2c1`, the activation factor stood at 0.947 and the activity change, negative = activation is 5.35% (inactive).

`Cc1ccc2[nH]c(=O)c(C(c3nnnn3CC3CCCO3)N3CCCc4ccccc43)cc2c1` (configuration not stated): the activation factor came out at 0.398 and the activity change, negative = activation was 60.2% (inactive).

In the case of `CN1CCN(c2ccc(Cl)cc2NC(=O)c2ccc(S(=O)(=O)N3CCCCCC3)cc2)CC1`, the activation factor was determined as 0.982 and the activity change, negative = activation is 1.75% (inactive).

Turning to `CC1(C)N=C(SCC(=O)Nc2ccccc2)C(c2ccc(Cl)cc2)=N1`, the activation factor was determined as 0.943 and the activity change, negative = activation was 5.75% (inactive).

On to `Cn1nnnc1SCC(=O)Nc1ccc(Oc2ccccc2)cc1`, for which the activation factor was found to be 0.952 and the activity change, negative = activation was 4.85% (inactive).

On to `O=C(N1CCOCC1)C1(c2ccccc2)CCCCC1`, for which the activation factor came out at 0.901 and the activity change, negative = activation is 9.95% (inactive).

In the case of `Cc1ccc(CNC(=O)C2(NC(=O)Nc3ccc(C)cc3)CCCCC2)cc1`, the activation factor is 2.98 and the activity change, negative = activation was -198% (active).

`O=C(Nc1ccccc1)Nc1ccc2c(c1)CCC2`: the activation factor amounted to 1.95 and the activity change, negative = activation was -94.8% (active).

As for `Nc1ccccc1NC(=O)c1ccccc1`, the activation factor turned out to be 1.09 and the activity change, negative = activation is -8.9% (inactive).

In the case of `FC(F)Oc1ccc(NC(=S)NC2CCSc3ccccc32)cc1` (configuration not stated), the activation factor came out at 2.75 and the activity change, negative = activation is -175% (active).

With `Cc1cc(C)c(S(=O)(=O)NNC(=O)C2CCN(Cc3ccccc3)CC2)c(C)c1`, the activation factor is 0.968 and the activity change, negative = activation is 3.2% (inactive).

On to `Cc1ccc(NC(=S)NCc2ccccc2)cc1S(=O)(=O)N1CCCCC1`, for which the activation factor turned out to be 2.87 and the activity change, negative = activation is -187% (active).

`CCN(C1CCCCC1)S(=O)(=O)c1cc(C)ccc1OC`: the activation factor is 1.04 and the activity change, negative = activation is -4.35% (inactive).

As for `COc1ccc(NC(=O)Nc2ccc3c(c2)C(=O)N([C@H](C)CO)C[C@H](C)[C@@H](CN(C)C(=O)Nc2ccc(C(F)(F)F)cc2)O3)cc1`, the activation factor came out at 1.69 and the activity change, negative = activation was -68.8% (inactive).

For `O=C(NCCc1ccc(F)cc1)N1CCOCC1`, the activation factor came out at 1.01 and the activity change, negative = activation was -0.6% (inactive).

For `COc1cc(/C=C(\C#N)c2nc3ccc(C)cc3[nH]2)c([N+](=O)[O-])cc1OC`, the activation factor was 0.806 and the activity change, negative = activation was 19.4% (inactive).

As to `Cc1cccc(C2=NN(c3ccccc3)[C@H](CO)[C@H]2c2ccc(F)cc2)c1`, the activation factor came to 1.73 and the activity change, negative = activation was -72.7% (inactive).

Regarding `Cc1cc(C)cc(NC(=O)NC2CCCCCCC2)c1`, the activation factor is 3.37 and the activity change, negative = activation is -237% (active).

As to `C[C@H](CO)N1C[C@H](C)[C@@H](CN(C)C(=O)Nc2ccc(C(F)(F)F)cc2)Oc2ccc(NC(=O)Nc3ccccc3)cc2C1=O`, the activation factor stood at 1.71 and the activity change, negative = activation was -71.5% (inactive).

As to `CCCNC(=O)c1csc2c1CCCCC2`, the activation factor turned out to be 0.955 and the activity change, negative = activation was 4.55% (inactive).

For `Cc1ccc(SCc2nc3ccccc3n2CC(=O)Nc2ccccc2)cc1`, the activation factor came to 1.56 and the activity change, negative = activation was -56% (inactive).

For the molecule `O=C(Nc1ccc(Br)c(Cl)c1)C1CC1`, the activation factor was found to be 1.01 and the activity change, negative = activation is -1.05% (inactive).

Consider `Cn1c(COc2ccc3ccccc3c2)nnc1SCC(=O)O`, for which the activation factor is 0.952 and the activity change, negative = activation was 4.85% (inactive).

As for `Cc1ccccc1OCC(=O)OC(C)CN1CCN(C)CC1` (configuration not stated), the activation factor amounted to 0.998 and the activity change, negative = activation was 0.2% (inactive).

As to `COc1ccc(N2C(=O)CCC(C(=O)NCc3cccnc3)C2c2ccc(OC)c(OC)c2)cc1` (configuration not stated), the activation factor amounted to 0.977 and the activity change, negative = activation is 2.3% (inactive).

Take `COc1cc2c3c(c1)C1(C(=O)N3C(C)(C)C=C2C)C(C#N)=C(N)Oc2cc(O)ccc21` (configuration not stated): the activation factor was determined as 1 and the activity change, negative = activation was -0.3% (inactive).

For `Cc1c(Cl)cccc1NC(=S)NCCC(C)C`, the activation factor turned out to be 1.19 and the activity change, negative = activation is -19.2% (inactive).

`CCOc1ccccc1NC(=O)c1cccc(NC(=O)CC(c2ccccc2)c2ccccc2)c1`: the activation factor is 1.39 and the activity change, negative = activation is -39.4% (inactive).

As to `CCn1c(CSc2nc3ccccc3[nH]2)nc2cc(C(=O)O)ccc21`, the activation factor was 0.865 and the activity change, negative = activation was 13.6% (inactive).

Take `COc1ccc(NC(=O)c2ccco2)cc1NC(=O)c1cccc(OC(C)C)c1`: the activation factor worked out at 0.934 and the activity change, negative = activation is 6.55% (inactive).

Regarding `O=C(Nc1ccc(Br)cc1)Nc1ccccc1Cl`, the activation factor stood at 1.39 and the activity change, negative = activation was -39.4% (inactive).
